{
  "source": "the supplement of paper PMC8728848",
  "binders": {"B1": {"name": "ECA (Erythrina cristagalli), P83410 (protein)", "chain": "VETISFSFSEFEPGNDNLTLQGAALITQSGVLQLTKINQNGMPAWDSTGRTLYTKPVHMWDSTTGTVASFETRFSFSIEQPYTRPLPADGLVFFMGPTKSKPAQGYGYLGVFNNSKQDNSYQTLAVEFDTFSNPWDPPQVPHIGIDVNSIRSIKTQPFQLDNGQVANVVIKYDAPSKILHVVLVYPSSGAIYTIAEIVDVKQVLPDWVDVGLSGATGAQRDAAETHDVYSWSFQASLPE"}},
  "test_in_all_cases": "glycan array binding signal (z-score within array); higher = stronger binding",
  "details_in_all_cases": "glycan notation: IUPAC condensed, linker removed",
  "key": {"[1]": {"target": "Fuc(a1-2)Gal(b1-3)GalNAc(b1-3)Gal(a1-4)Gal(b1-4)Glc", "summary_of_the_method": "(§1)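 Glycan array data were curated from 3228 arrays in the Consortium for Functional Glycomics database and kept only where the protein sequence was available. Glycan names were converted to IUPAC-condensed notation, and columns mapping to the same glycan were averaged. The binding signal is a within-array Z-score, averaged across arrays of the same protein sequence at different concentrations or buffers and across linkers. Negative Z-scores can be read as non-binding.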"}, "[2]": {"target": "Fuc(a1-2)Gal(b1-3)[Fuc(a1-4)]GlcNAc(b1-3)[Gal(b1-4)GlcNAc(b1-6)]Gal(b1-4)Glc", "summary_of_the_method": "as §1"}, "[3]": {"target": "Fuc(a1-2)Gal(b1-4)[Fuc(a1-3)]GlcNAc(b1-3)GalNAc", "summary_of_the_method": "as §1"}, "[4]": {"target": "Fuc(a1-2)Gal6S(b1-4)Glc6S", "summary_of_the_method": "as §1"}, "[5]": {"target": "Fuc(a1-2)[Gal(a1-3)]Gal(b1-4)GlcNAc(b1-2)Man", "summary_of_the_method": "as §1"}, "[6]": {"target": "Fuc(a1-2)[Gal(a1-3)]Gal(b1-4)GlcNAc(b1-6)GalNAc", "summary_of_the_method": "as §1"}, "[7]": {"target": "Fuc(a1-2)[Gal(a1-3)]Gal(b1-4)[Fuc(a1-3)]GlcNAc(b1-3)GalNAc", "summary_of_the_method": "as §1"}, "[8]": {"target": "Fuc(a1-3)[GalNAc(b1-4)]GlcNAc", "summary_of_the_method": "as §1"}, "[9]": {"target": "Gal(a1-3)Gal(b1-4)GlcNAc(b1-2)Man", "summary_of_the_method": "as §1"}, "[10]": {"target": "Gal(a1-3)Gal(b1-4)[Fuc(a1-3)]GlcNAc(b1-2)Man(a1-3)[Gal(a1-3)Gal(b1-4)[Fuc(a1-3)]GlcNAc(b1-2)Man(a1-6)]Man(b1-4)GlcNAc(b1-4)GlcNAc", "summary_of_the_method": "as §1"}, "[11]": {"target": "Gal(b1-3)GlcNAc(a1-6)Gal(b1-4)GlcNAc", "summary_of_the_method": "as §1"}, "[12]": {"target": "Gal(b1-3)GlcNAc(b1-6)GalNAc", "summary_of_the_method": "as §1"}, "[13]": {"target": "Gal(b1-3)[Fuc(a1-4)]GlcNAc", "summary_of_the_method": "as §1"}, "[14]": {"target": "Gal(b1-4)GlcNAc(b1-3)Gal(b1-4)GlcNAc(b1-2)Man(a1-3)[Gal(b1-4)GlcNAc(b1-3)Gal(b1-4)GlcNAc(b1-2)Man(a1-6)]Man(b1-4)GlcNAc(b1-4)GlcNAc", "summary_of_the_method": "as §1"}, "[15]": {"target": "Gal(b1-4)GlcNAc(b1-3)Gal(b1-4)GlcNAc(b1-2)[Gal(b1-4)GlcNAc(b1-3)Gal(b1-4)GlcNAc(b1-6)]Man(a1-6)[Gal(b1-4)GlcNAc(b1-3)Gal(b1-4)GlcNAc(b1-2)Man(a1-3)]Man(b1-4)GlcNAc(b1-4)[Fuc(a1-6)]GlcNAc", "summary_of_the_method": "as §1"}, "[16]": {"target": "Gal(b1-4)GlcNAc(b1-3)Gal(b1-4)GlcNAc(b1-3)Gal(b1-4)GlcNAc(b1-2)Man(a1-3)[Gal(b1-4)GlcNAc(b1-3)Gal(b1-4)GlcNAc(b1-3)Gal(b1-4)GlcNAc(b1-2)Man(a1-6)]Man(b1-4)GlcNAc(b1-4)GlcNAc", "summary_of_the_method": "as §1"}, "[17]": {"target": "Gal(b1-4)GlcNAc(b1-3)Gal(b1-4)GlcNAc(b1-3)Gal(b1-4)GlcNAc(b1-2)[Gal(b1-4)GlcNAc(b1-3)Gal(b1-4)GlcNAc(b1-3)Gal(b1-4)GlcNAc(b1-6)]Man(a1-6)[Gal(b1-4)GlcNAc(b1-3)Gal(b1-4)GlcNAc(b1-3)Gal(b1-4)GlcNAc(b1-2)Man(a1-3)]Man(b1-4)GlcNAc(b1-4)[Fuc(a1-6)]GlcNAc", "summary_of_the_method": "as §1"}, "[18]": {"target": "Gal(b1-4)GlcNAc(b1-3)Gal(b1-4)GlcNAc(b1-3)[Gal(b1-4)GlcNAc(b1-3)Gal(b1-4)GlcNAc(b1-6)]GalNAc", "summary_of_the_method": "as §1"}, "[19]": {"target": "Gal(b1-4)GlcNAc(b1-3)Gal(b1-4)GlcNAc(b1-6)[Gal(b1-3)]GalNAc", "summary_of_the_method": "as §1"}, "[20]": {"target": "Gal(b1-4)GlcNAc(b1-3)[Gal(b1-4)GlcNAc(b1-6)]GalNAc", "summary_of_the_method": "as §1"}, "[21]": {"target": "Gal(b1-4)GlcNAc(b1-6)Gal(b1-4)GlcNAc(b1-6)GalNAc", "summary_of_the_method": "as §1"}, "[22]": {"target": "GalNAc(a1-3)GalNAc", "summary_of_the_method": "as §1"}, "[23]": {"target": "GalNAc(b1-3)Gal", "summary_of_the_method": "as §1"}, "[24]": {"target": "GalNAc3S(b1-4)GlcNAc3S", "summary_of_the_method": "as §1"}, "[25]": {"target": "Glc(a1-4)Glc", "summary_of_the_method": "as §1"}, "[26]": {"target": "GlcNAc(b1-3)Gal(b1-4)GlcNAc(b1-3)Gal(b1-4)GlcNAc(b1-2)Man(a1-3)[GlcNAc(b1-3)Gal(b1-4)GlcNAc(b1-3)Gal(b1-4)GlcNAc(b1-2)Man(a1-6)]Man(b1-4)GlcNAc(b1-4)GlcNAc", "summary_of_the_method": "as §1"}, "[27]": {"target": "GlcNAc(b1-3)Gal(b1-4)GlcNAc(b1-3)Gal(b1-4)GlcNAc(b1-2)[GlcNAc(b1-3)Gal(b1-4)GlcNAc(b1-3)Gal(b1-4)GlcNAc(b1-6)]Man(a1-6)[GlcNAc(b1-3)Gal(b1-4)GlcNAc(b1-3)Gal(b1-4)GlcNAc(b1-2)Man(a1-3)]Man(b1-4)GlcNAc(b1-4)[Fuc(a1-6)]GlcNAc", "summary_of_the_method": "as §1"}, "[28]": {"target": "GlcNAc(b1-3)Gal(b1-4)GlcNAc(b1-3)Gal(b1-4)GlcNAc(b1-3)Gal(b1-4)GlcNAc(b1-3)Gal(b1-4)GlcNAc(b1-2)Man(a1-3)[GlcNAc(b1-3)Gal(b1-4)GlcNAc(b1-3)Gal(b1-4)GlcNAc(b1-3)Gal(b1-4)GlcNAc(b1-3)Gal(b1-4)GlcNAc(b1-2)Man(a1-6)]Man(b1-4)GlcNAc(b1-4)[Fuc(a1-6)]GlcNAc", "summary_of_the_method": "as §1"}, "[29]": {"target": "GlcNAc(b1-3)Gal(b1-4)GlcNAc(b1-6)[Gal(b1-3)]GalNAc", "summary_of_the_method": "as §1"}, "[30]": {"target": "GlcNAc(b1-3)GalNAc", "summary_of_the_method": "as §1"}},
  "note": "Only a selection was taken, and the strongest signals are over-represented in it overall.",
  "data": [
    {"binder": "B1", "values": [
      {"measurement": "glycan array binding signal (z-score)", "setting": "[1]", "result": -0.125},
      {"measurement": "glycan array binding signal (z-score)", "setting": "[2]", "result": -0.309},
      {"measurement": "glycan array binding signal (z-score)", "setting": "[3]", "result": 0.542},
      {"measurement": "glycan array binding signal (z-score)", "setting": "[4]", "result": -0.123},
      {"measurement": "glycan array binding signal (z-score)", "setting": "[5]", "result": -0.485},
      {"measurement": "glycan array binding signal (z-score)", "setting": "[6]", "result": -0.455},
      {"measurement": "glycan array binding signal (z-score)", "setting": "[7]", "result": -0.399},
      {"measurement": "glycan array binding signal (z-score)", "setting": "[8]", "result": -0.226},
      {"measurement": "glycan array binding signal (z-score)", "setting": "[9]", "result": -0.517},
      {"measurement": "glycan array binding signal (z-score)", "setting": "[10]", "result": 10.5},
      {"measurement": "glycan array binding signal (z-score)", "setting": "[11]", "result": -0.325},
      {"measurement": "glycan array binding signal (z-score)", "setting": "[12]", "result": -0.491},
      {"measurement": "glycan array binding signal (z-score)", "setting": "[13]", "result": -0.234},
      {"measurement": "glycan array binding signal (z-score)", "setting": "[14]", "result": 3.88},
      {"measurement": "glycan array binding signal (z-score)", "setting": "[15]", "result": 0.699},
      {"measurement": "glycan array binding signal (z-score)", "setting": "[16]", "result": 4.58},
      {"measurement": "glycan array binding signal (z-score)", "setting": "[17]", "result": 1.81},
      {"measurement": "glycan array binding signal (z-score)", "setting": "[18]", "result": 4.2},
      {"measurement": "glycan array binding signal (z-score)", "setting": "[19]", "result": 4.88},
      {"measurement": "glycan array binding signal (z-score)", "setting": "[20]", "result": 5.59},
      {"measurement": "glycan array binding signal (z-score)", "setting": "[21]", "result": 5.39},
      {"measurement": "glycan array binding signal (z-score)", "setting": "[22]", "result": -0.186},
      {"measurement": "glycan array binding signal (z-score)", "setting": "[23]", "result": -0.272},
      {"measurement": "glycan array binding signal (z-score)", "setting": "[24]", "result": -0.509},
      {"measurement": "glycan array binding signal (z-score)", "setting": "[25]", "result": -0.148},
      {"measurement": "glycan array binding signal (z-score)", "setting": "[26]", "result": 3.72},
      {"measurement": "glycan array binding signal (z-score)", "setting": "[27]", "result": 3.4},
      {"measurement": "glycan array binding signal (z-score)", "setting": "[28]", "result": 0.151},
      {"measurement": "glycan array binding signal (z-score)", "setting": "[29]", "result": -0.412},
      {"measurement": "glycan array binding signal (z-score)", "setting": "[30]", "result": -0.366}
    ]}
  ]
}
